According to PubChem BioAssay (NCATS):
“And” between values parts separate entries of the source, which are not always exact repeats. Identical values can stand only once. Inconclusive results are not listed. The source made the active and inactive calls. Unless noted, the call rests on the fitted dose curve; in most records, active means well fitted curve in the direction sought with a large enough effect; inconclusive means small, poorly fitted or top-dose-only effect, or another doubt; inactive means no such curve, though single readings can be large; an effect the other way counts as inactive or inconclusive.

Experiments:
[1] = Cell Viability - LYMP2-020 (AID 986); further: potency means the concentration at half of the fitted maximal effect; nearly all actives have a fitted effect of over 55% in size
In short: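 qHTS, 2500 cells/well; 5 hr then 24 hr compound exposure, 37 C; CellTiter-Glo luminescence after 30 min RT; ATP decrease taken as cytotoxicity; AC50 via Hill equation; tetraoctylammonium bromide positive control.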

[2] = Cell Viability - LYMP2-022 (AID 987); further: potency means the concentration at half of the fitted maximal effect; nearly all actives have a fitted effect of over 55% in size
In short: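 Luminescent ATP read-out (CellTiter-Glo, 30 min, RT) after 24 hr, 37 C compound exposure of 2500 human lymphoblastoid cells/well in complete medium. Cytotoxicity taken as concentration-dependent ATP loss; AC50 from standard Hill equation.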

[3] = Cell Viability - LYMP2-024 (AID 988); further: potency means the concentration at half of the fitted maximal effect; nearly all actives have a fitted effect of over 60% in size
In short: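 ATP-based luminescence (CellTiter-Glo, 30 min RT) after 24 h compound exposure at 37 C of 2500 lymphoblastoid cells/well; decrease in ATP taken as cytotoxicity. qHTS concentration-response fitted to standard Hill equation for AC50.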

[4] = Cell Viability - LYMP2-026 (AID 989); further: potency means the concentration at half of the fitted maximal effect; nearly all actives have a fitted effect of over 50% in size
In short: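 qHTS cytotoxicity: 2500 cells/well, 5 hr 37 C, compound 24 hr 37 C, CellTiter-Glo 30 min RT, luminescence. Tetraoctylammonium bromide positive control. AC50 via standard Hill fit.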

[5] = Cell Viability - LYMP1-002 - Assay at 24 hr (AID 993); further: potency means the concentration at half of the fitted maximal effect
In short: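 CellTiter-Glo luminescence (intracellular ATP) after 24 h compound exposure, 37 C, in LYMP1-002 human lymphoblastoid cells; decreased ATP taken as cytotoxicity. AC50 from standard Hill fit of concentration-response curves.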

[6] = Cell Viability - LYMP1-002 - Assay at 40 hr (AID 994); further: potency means the concentration at half of the fitted maximal effect; nearly all actives have a fitted effect of over 60% in size
In short: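 qHTS cytotoxicity; 2500 cells/well, 5 hr 37 C settle, compound 40 hr 37 C. CellTiter-Glo, 30 min RT, luminescence (ATP). Concentration-response, Hill fit → AC50. Pos. ctrl tetraoctylammonium bromide.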

[7] = qHTS Assay for Lipid Storage Modulators (AID 1519; calls by dose curve; further: potency means the concentration at half of the fitted maximal effect; on activity change, negative = inhibition: on the % scale 0 is the no-effect control and ±100 the full control effect); details: Drosophila S3 cells, BODIPY lipid droplet/cell ratio, laser cytometry, cells loaded with oleic acid
In short: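 Cells seeded at 5,000 per well were treated with compounds over a concentration series and loaded with oleic acid (400 uM, as added). Lipid droplet fluorescence (488 nm excitation, 500-530 nm channel) was read by laser-scanning cytometry and normalized to 20 uM Triacsin C.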

[8] = target: Endonuclease 4 (Escherichia coli (strain K12)) (UniProt P0A6C1); experiment: Counterscreen for APE1 Inhibitors: qHTS Validation Assay for Inhibitors of Endonuclease IV (AID 1708); further: on the % scale 0 is the no-effect control and ±100 the full control effect
In short: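 Read-out: fluorescence rise (ex 525/em 598 nm) from incision of a TAMRA/BHQ-2 double-stranded THF abasic-site substrate (50 nM), measured kinetically; third-minus-first read difference gave reaction progress. Enzyme 2 nM.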

[9] = qHTS for differential inhibitors of proliferation of Plasmodium falciparum line 7G8 (AID 1815);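 further: parasite growth measured after three days of incubation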; further: potency means the concentration at half of the fitted maximal effect;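 on activity change, negative = inhibition: plate controls were vehicle wells for no effect and reference inhibitor wells for full effect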
[10] = qHTS for differential inhibitors of proliferation of Plasmodium falciparum line GB4 (AID 1816); details: Potency: Plasmodium falciparum GB4 proliferation inhibition;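 further: parasite growth measured after 72 h incubation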; further: potency means the concentration at half of the fitted maximal effect;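 on activity change, negative = inhibition: 0% = vehicle DMSO and -100% = reference inhibitor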
[11] = qHTS for differential inhibitors of proliferation of Plasmodium falciparum line W2 (AID 1883); details: Potency: Plasmodium falciparum W2 proliferation inhibition;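 further: parasites grown with compound for 72 h before lysis and staining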; further: potency means the concentration at half of the fitted maximal effect;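 on activity change, negative = inhibition: 0% = vehicle wells and -100% = control inhibitor wells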
[12] = qHTS for differential inhibitors of proliferation of Plasmodium falciparum line 3D7 (AID 1876); further: potency means the concentration at half of the fitted maximal effect
[13] = qHTS for differential inhibitors of proliferation of Plasmodium falciparum line D10 (AID 1877);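 further: parasites grown with compound for 72 h before DNA staining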; further: potency means the concentration at half of the fitted maximal effect;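 on activity change, negative = inhibition: plate controls were vehicle wells for no effect and reference inhibitor wells for full effect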
[14] = target: Alpha-galactosidase A (Homo sapiens) (UniProt P06280); experiment: Counterscreen for Glucocerebrosidase Inhibitors: qHTS Assay for Human alpha-Galactosidase at pH 4.5 (AID 992); further: 0% is about no effect
Sequence of Alpha-galactosidase A (Homo sapiens) (P06280 whole entry, looked up): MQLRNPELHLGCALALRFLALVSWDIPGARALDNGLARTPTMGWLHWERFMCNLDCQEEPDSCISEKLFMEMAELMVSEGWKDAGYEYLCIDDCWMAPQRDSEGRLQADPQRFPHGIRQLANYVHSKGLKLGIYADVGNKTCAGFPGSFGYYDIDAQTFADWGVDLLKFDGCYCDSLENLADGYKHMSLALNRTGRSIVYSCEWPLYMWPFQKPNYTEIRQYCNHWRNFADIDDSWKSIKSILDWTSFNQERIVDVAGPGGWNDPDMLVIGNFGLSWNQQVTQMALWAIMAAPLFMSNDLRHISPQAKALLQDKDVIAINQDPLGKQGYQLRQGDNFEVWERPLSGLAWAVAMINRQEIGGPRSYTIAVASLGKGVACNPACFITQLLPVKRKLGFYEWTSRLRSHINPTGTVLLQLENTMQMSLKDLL
In short: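 Fluorogenic 4-MU alpha-D-galactoside (80 uM) hydrolysis, 2 nM enzyme, pH 4.5 citrate buffer + 0.005% Tween-20; 20 min RT; NaOH/glycine pH 10 stop; Ex365/Em440. Compounds titrated 0.7 nM–77 uM; Hill-equation AC50.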

[15] = target: alpha-glucosidase (Oryza sativa, rice) (UniProt Q653V4); experiment: Counterscreen for Glucocerebrosidase Inhibitors: qHTS Assay for Rice alpha-Glucosidase at pH 5.0 (AID 997);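 further: 0% = full activity with enzyme and -100% = basal without enzyme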
In short: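 Endpoint fluorogenic assay at pH 5.0: compounds (0.7 nM to 77 uM) titrated against 4 nM rice enzyme and 400 uM 4-MU-alpha-glucoside for 20 min at room temperature; NaOH/glycine stop, read ex 365/em 440 nm, Hill-fitted AC50.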

[16] = target: Alpha-galactosidase (Coffea arabica) (UniProt Q42656); experiment: Counterscreen for Glucocerebrosidase Inhibitors: qHTS Assay for Coffee Bean alpha-Galactosidase at pH 5.9 (AID 998);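 further: plate controls were uninhibited enzyme for no effect and no-enzyme basal signal for full effect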
Sequence of Alpha-galactosidase (Coffea arabica) (Q42656 whole entry, looked up): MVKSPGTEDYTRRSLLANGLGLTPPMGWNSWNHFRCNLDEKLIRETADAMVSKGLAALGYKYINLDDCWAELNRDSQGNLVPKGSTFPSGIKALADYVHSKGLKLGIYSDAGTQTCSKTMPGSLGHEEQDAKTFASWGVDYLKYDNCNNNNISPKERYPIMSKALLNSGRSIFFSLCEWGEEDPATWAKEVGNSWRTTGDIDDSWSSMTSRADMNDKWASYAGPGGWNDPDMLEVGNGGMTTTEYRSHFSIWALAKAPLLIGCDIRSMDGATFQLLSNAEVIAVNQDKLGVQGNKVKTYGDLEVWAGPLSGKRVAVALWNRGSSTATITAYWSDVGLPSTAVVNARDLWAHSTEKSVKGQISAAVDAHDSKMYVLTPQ
In short: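 Enzyme 2 nM + cpd (0.7 nM–77 uM titration) + 4-MU-alpha-Gal 80 uM, pH 5.9 citrate/Tween-20, RT 20 min, NaOH/glycine stop pH 10, fluor 365/440. Normalized to no-enzyme and full-activity controls; Hill-fit AC50.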

[17] = Validation of Assay for Modulators of Lamin A Splicing (AID 1459; active means well fitted curve in the direction sought with a large enough effect in the signal ratio; the % refers to the signal ratio;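 further: cells exposed to compound for two days before reading; 0% is about no effect; ratio rise marks activators and ratio drop marks inhibitors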)
In short: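 S3 HeLa cells stably expressing a lamin A-EGFP splicing minigene and DsRed2 were seeded at 600 cells/well in Opti-MEM with 2% FBS, pin-dosed, and incubated 48 hrs at 37 °C, 5% CO2. Laser-scanning cytometry (488 nm) gave GFP/RFP total intensity ratio.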

[18] = target: DNA repair nuclease/redox regulator APEX1 (Homo sapiens) (UniProt P27695); experiment: qHTS Validation Assay for Inhibitors of the Human Apurinic/apyrimidinic Endonuclease 1 (APE1) (AID 1705;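 further: TAMRA fluorescence gain over two minutes as APE1 cuts a quenched THF abasic duplex; on the % scale 0 is the no-effect control and ±100 the full control effect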)
Sequence of DNA repair nuclease/redox regulator APEX1 (Homo sapiens) (P27695 whole entry, looked up): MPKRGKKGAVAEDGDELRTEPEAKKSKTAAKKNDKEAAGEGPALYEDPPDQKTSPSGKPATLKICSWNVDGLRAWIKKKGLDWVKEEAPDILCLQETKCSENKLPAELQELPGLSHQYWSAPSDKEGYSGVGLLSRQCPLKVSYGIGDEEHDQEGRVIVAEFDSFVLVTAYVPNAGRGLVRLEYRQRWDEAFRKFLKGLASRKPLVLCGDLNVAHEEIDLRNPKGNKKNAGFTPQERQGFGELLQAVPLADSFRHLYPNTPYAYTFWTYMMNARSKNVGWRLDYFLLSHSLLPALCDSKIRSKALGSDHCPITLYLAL
In short: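 Human APE1 was preincubated with compound for 15 min at room temperature, then 50 nM (final) THF-abasic double-stranded DNA substrate bearing 5'-TAMRA and 3'-BHQ-2 was added. Incision-driven fluorescence rise (ex 525/em 598 nm) was read kinetically.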

[19] = Counterscreen for APE1 Inhibitors: Fluorescent Dye Displacement Validation Assay (AID 1707);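 further: plate controls were ThO with dsDNA and no compound for no effect and ThO without dsDNA for full effect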
In short: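 Endpoint fluorescence read at 480 nm excitation / 540 nm emission; DNA-binding compounds lower signal by displacing 250 nM Thiazole Orange from 50 nM dsDNA containing a tetrahydrofuran abasic site, Tris-HCl pH7.5 buffer with NaCl and MgCl2.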

[20] = qHTS for differential inhibitors of proliferation of Plasmodium falciparum line Dd2 (AID 1882); details: Potency: Plasmodium falciparum Dd2 proliferation inhibition; further: nearly all actives have a fitted effect of over 65% in size; further: potency means the concentration at half of the fitted maximal effect;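 on activity change, negative = inhibition: compound exposure of 72 h on infected erythrocytes; plate controls were DMSO vehicle for no effect and 0.29 µM artemisinin for full effect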
In short: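 RBC culture, 0.3% parasitemia / 2.5% Hct final; cpd added by pin tool in DMSO; 72 h, 37 C, 5% CO2; lysis buffer + SYBR Green I, o/n RT dark; FI 485/535; norm. to artemisinin 0.29 uM and DMSO.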

[21] = measured here: cell count channel max response
[22] = measured here: lipid channel max response

CC[n+]1c(-c2ccccc2)c2cc(N)ccc2c2ccc(N)cc21
Potency [1]: 15.8 µM (active)
Potency [2]: 7.94 µM (active)
Potency [3]: 12.6 µM (active)
Potency [4]: 15.8 µM (active)
Potency [5]: 31.6 µM (active)
Potency [6]: 31.6 µM (active)
activity change, negative = inhibition ([7]; at 57.5 µM (top of the series)): 1.12% (inactive)
max response [7, 21]: 2.87%
max response [7, 22]: 6.23%

Cc1cc(C(C)(C)C)cc(C)c1CC1=NCCN1
activity change, negative = inhibition ([7]; at 25.7 µM (top of the series)): 0.58% (inactive)
activity change, negative = inhibition ([7]; at 57.5 µM (top of the series)): 0.173% (inactive)
max response [7, 21]: -1.09% and 8.12%
max response [7, 22]: 3.95% and 14.5%
outcome [8]: inactive
Potency [9]: 7.94 µM (active)
Potency [10]: 8.91 µM (active)
Potency [11]: 5.62 µM (active)

NC(N)=NC(=O)c1nc(Cl)c(N)nc1N
activity change, negative = inhibition ([7]; at 25.7 µM (top of the series)): -0.295% (inactive)
activity change, negative = inhibition ([7]; at 57.5 µM (top of the series)): -0.935% (inactive) and 5.62% (inactive)
max response [7, 21]: 12.3% and 6.32% and 9.51%
max response [7, 22]: 15.3% and 5.93% and 17.9%
Potency [10]: 12.6 µM (active)
Potency [12]: 11.2 µM (active)
Potency [13]: 8.91 µM (active)
Potency [11]: 8.91 µM (active)

CCC(=O)O[C@H]1CC[C@H]2[C@@H]3CCC4=CC(=O)CC[C@]4(C)[C@H]3CC[C@]12C
activity change, negative = inhibition ([7]; at 25.7 µM (top of the series)): 0.757% (inactive)
max response [7, 21]: 2.96%
max response [7, 22]: 3.14%

O=C(O)c1nn(Cc2ccc(Cl)cc2Cl)c2ccccc12
outcome [14]: inactive
outcome [15]: inactive
outcome [16]: inactive
outcome [17]: inactive
activity change, negative = inhibition ([7]; at 57.5 µM (top of the series)): -2.04% (inactive)
max response [7, 21]: 45.4%
max response [7, 22]: 43.5%
outcome [18]: inactive
outcome [19]: inactive
outcome [8]: inactive
Potency [9]: inactive
Potency [10]: inactive
Potency [12]: inactive
Potency [13]: inactive
Potency [20]: inactive
Potency [11]: inactive

CNC(=O)Oc1ccc2c(c1)[C@]1(C)CCN(C)[C@@H]1N2C
activity change, negative = inhibition ([7]; at 57.5 µM (top of the series)): 0.848% (inactive)
max response [7, 21]: -15.1%
max response [7, 22]: -15.5%
Potency [9]: 5.01 µM (active)
Potency [10]: 3.98 µM (active)
Potency [12]: 4.47 µM (active)
Potency [13]: 4.47 µM (active)
Potency [11]: 7.08 µM (active)

CCCCCCCCCCCCCCCC[n+]1ccccc1
Potency [7]: 10 µM (active)
max response [7, 21]: -21.8%
max response [7, 22]: -114%

CN1[C@@H]2CC[C@H]1CC(OC(=O)c1cc(Cl)cc(Cl)c1)C2 (stereo not given in full)
outcome [14]: inactive
outcome [15]: inactive
outcome [16]: inactive
activity change, negative = inhibition ([7]; at 57.5 µM (top of the series)): 4.19% (inactive)
max response [7, 21]: 20.8%
max response [7, 22]: 27.7%

Clc1ccc(CSC(Cn2ccnc2)c2ccc(Cl)cc2Cl)cc1 (stereo not given)
activity change, negative = inhibition ([7]; at 57.5 µM (top of the series)): 11.1% (inactive)
max response [7, 21]: -1.1%
max response [7, 22]: 12.4%

CC(N)C(=O)OC(C)(C)Cc1ccc(Cl)cc1 (stereo not given)
outcome [17]: inactive
activity change, negative = inhibition ([7]; at 57.5 µM (top of the series)): 9.94% (inactive)
max response [7, 21]: 6.48%
max response [7, 22]: 18.3%
outcome [18]: inactive
outcome [19]: inactive
Potency [9]: 5.62 µM (active)
Potency [10]: 1 µM (active)
Potency [13]: inactive
Potency [20]: 5.62 µM (active)
Potency [11]: 1.41 µM (active)
